The supplement of paper PMC6555819

These sequences were tested on LXRa homodimer (NR concentration 270 nM) (assay: PBM binding z-score (relative to random genomic background probes); higher = stronger binding; sequences stand for … in GC…GCGATTGACAGCGTAGAATGAAGG).
Procedure, shortened: (§1)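 Custom Agilent 4×180K protein-binding microarrays carried double-stranded probes. Their 34-nt variable regions held direct-repeat seeds, single-nucleotide variants, half-site ablations and random human genomic background sequences. Arrays were incubated 1 h with ligand-free nuclear receptor dimers in PBS pH 7.4, 2% milk, 0.02% Triton X-100, 1 mM DTT, 0.2 mg/mL BSA and 0.4 mg/ml salmon testes DNA. Antibodies against each partner (one per run) detected binding, and scanned fluorescence was regression-normalized. Binding z-scores use random background probes as reference.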

| Sequence | PBM binding z-score |
| --- | --- |
| CCGACTGGGCCAAAGGTTACCATACTCAGTACGA | 0.13 |
| AGTAAAAGTTCATCTAGGTAACGTAAGATATGCT | 5.21 |
| CCTTACGGGTCACTGACAGGTTATATCATTTGGA | 0.675 |
| GCGACTGGGGCATCAGCAGCTTACCATAACTTAA | -0.417 |
| GCTGCTAGGTCAACTAATGGTCAGCTAAAGCTCG | 0.268 |
| CCTACTGGGCCACGAAGGGTCATTGATTCAGTGA | 0.54 |
| ACAGACAGGTGATGAAGGTAACTAAGGCTATCAT | -0.177 |
| TCTTGTAGATCAAGCAGGTTGAGAAAGCCTGAGT | -0.471 |
| TCTATTAGTTGATTAGGGCGACCGAAACAGCGGA | 0.293 |
| CTACCAAGGTGAGCAAGGTCGTTGATTACTATTC | -0.2 |
| ATCGAAAGGTCGTGAGGTGGGTATACAGAAAGGC | 0.358 |
| CTCGAAAGGTCGCTTGAGGTGAGTATACGGATAA | -0.291 |
| CCTTACGGGTCAAGGCTATAGCACGGGTGGTACG | -0.261 |
| AGAATGAGGTTATTAAGATTAGGGAATTGCGGTC | 0.419 |
| TCTCGGAGGACTCGAAAGGTCAGAGCTCGACATC | 1.04 |
| ATCTCTAGGTATAGTTCAGTGAAAGATCGATAGA | 0.814 |
| CATACTAGGTCACGAAAGGTCAAAGTCGAATGAC | 8.77 |
| CCTACTGGGCCCAAGGTCATTGATTCCAATGCTC | 1.44 |
| GGAACGATGGCAAGTTGATAGCAGAGTTTGATGG | -0.63 |
| TCTTGTAGATCATAGGTTAAGAAAGCCGAAGCCT | -0.0576 |

| Sequence | PBM binding z-score |
| --- | --- |
| CGTCCAAGGTCAAAGGCCAGTGAAGAGATGACGG | 0.422 |
| TCATATAGGTAAACAAGTGAAAGTCCGTAAGTTA | 0.256 |
| CCTTACGGGTCACTGACAGGTTATAACATTTGGA | 0.519 |
| ATATGTACGTTATCGGGTCATTCAGTTTGCGCAT | 1.02 |
| CCTTCTGGGCCAAGGTCATTGATCAGTCAAAGCA | 0.639 |
| TCTATTCGTTGAAGGGCAACCGACGAGTCCGTTT | 0.235 |
| CATAGTTGGTCAGGAGGTCACACACCGGATATGA | 1.98 |
| CGTCCAAGGTCAGCAGGTCAGTGATAGCGACGTG | 0.399 |
| AACTCTAGGTAACAAGTTCAGTGAAAGAGAGGAC | 0.364 |
| CCTACTGGGCCATTCAGAGTTCATTGATCATATG | 6.11 |
| CCTACTGGTCCAAAAAGGTCATTGATGCCGATAA | 3.95 |
| AGAATGAGGTTAACATCAGGGAAACAGAATACAT | -0.211 |
| CCTACTGGGCCAAAGGTCATTAATTCCAATGCTC | 3.47 |
| TAGCCTGGGTCAGATCGGGCCAGTATACGCTATA | -0.918 |
| ACAGACAGGTGATGGAGGTAACTCAGGCTATCAT | -0.062 |
| AGAATGAGGTTATTACGATCAGGGAATTGCGGTC | 0.373 |
| TCCTGTAGATCAATAGAGGTTAAGAAAGTGCGCT | 0.803 |
| ACAGACAGGTGATGAGGGTAACTCAGGCTATCAT | 0.0191 |
| GCTGCTAGGACAACTGATGGTCAGCTAAAGCTCG | -0.672 |
| ACTAGCAGGCCAAGTTTGGGTCACTCGAACAAAG | -0.533 |

What follows are sequences tested on LXRb:RXRa (NR concentration 270 nM, RXRa partner concentration 90 nM) in the same assay as above.
Procedure, shortened: as §1

| Sequence | PBM binding z-score |
| --- | --- |
| CCGACTGGGCCAAAGGTTACCATACTCAGTACGA | 2 |
| AGTAAAAGTTCATCTAGGTAACGTAAGATATGCT | 3.31 |
| CCTTACGGGTCACTGACAGGTTATATCATTTGGA | 3.82 |
| GCGACTGGGGCATCAGCAGCTTACCATAACTTAA | -0.0189 |
| GCTGCTAGGTCAACTAATGGTCAGCTAAAGCTCG | 2.02 |
| CCTACTGGGCCACGAAGGGTCATTGATTCAGTGA | 2.41 |
| ACAGACAGGTGATGAAGGTAACTAAGGCTATCAT | 0.0824 |
| TCTTGTAGATCAAGCAGGTTGAGAAAGCCTGAGT | -0.223 |
| TCTATTAGTTGATTAGGGCGACCGAAACAGCGGA | 0.356 |
| CTACCAAGGTGAGCAAGGTCGTTGATTACTATTC | 0.949 |
| ATCGAAAGGTCGTGAGGTGGGTATACAGAAAGGC | 3.28 |
| CTCGAAAGGTCGCTTGAGGTGAGTATACGGATAA | 2.68 |
| CCTTACGGGTCAAGGCTATAGCACGGGTGGTACG | 2.59 |
| AGAATGAGGTTATTAAGATTAGGGAATTGCGGTC | 1.24 |
| TCTCGGAGGACTCGAAAGGTCAGAGCTCGACATC | 2.66 |
| ATCTCTAGGTATAGTTCAGTGAAAGATCGATAGA | 0.685 |
| CATACTAGGTCACGAAAGGTCAAAGTCGAATGAC | 7.29 |
| CCTACTGGGCCCAAGGTCATTGATTCCAATGCTC | 2.53 |
| GGAACGATGGCAAGTTGATAGCAGAGTTTGATGG | -0.971 |
| TCTTGTAGATCATAGGTTAAGAAAGCCGAAGCCT | 0.991 |

| Sequence | PBM binding z-score |
| --- | --- |
| CGTCCAAGGTCAAAGGCCAGTGAAGAGATGACGG | 3.87 |
| TCATATAGGTAAACAAGTGAAAGTCCGTAAGTTA | 1.17 |
| CCTTACGGGTCACTGACAGGTTATAACATTTGGA | 3.76 |
| ATATGTACGTTATCGGGTCATTCAGTTTGCGCAT | 2.32 |
| CCTTCTGGGCCAAGGTCATTGATCAGTCAAAGCA | 2.84 |
| TCTATTCGTTGAAGGGCAACCGACGAGTCCGTTT | 1.05 |
| CATAGTTGGTCAGGAGGTCACACACCGGATATGA | 3.28 |
| CGTCCAAGGTCAGCAGGTCAGTGATAGCGACGTG | 2.59 |
| AACTCTAGGTAACAAGTTCAGTGAAAGAGAGGAC | 0.379 |
| CCTACTGGGCCATTCAGAGTTCATTGATCATATG | 1.86 |
| CCTACTGGTCCAAAAAGGTCATTGATGCCGATAA | 4.54 |
| AGAATGAGGTTAACATCAGGGAAACAGAATACAT | 2.21 |
| CCTACTGGGCCAAAGGTCATTAATTCCAATGCTC | 4.65 |
| TAGCCTGGGTCAGATCGGGCCAGTATACGCTATA | 0.153 |
| ACAGACAGGTGATGGAGGTAACTCAGGCTATCAT | -0.121 |
| AGAATGAGGTTATTACGATCAGGGAATTGCGGTC | 1.49 |
| TCCTGTAGATCAATAGAGGTTAAGAAAGTGCGCT | 1.93 |
| ACAGACAGGTGATGAGGGTAACTCAGGCTATCAT | 0.0104 |
| GCTGCTAGGACAACTGATGGTCAGCTAAAGCTCG | -1.14 |
| ACTAGCAGGCCAAGTTTGGGTCACTCGAACAAAG | 0.67 |
